# Data reported in PubChem BioAssay (NCATS).
# Unmarked numbers belong to inactive results. Results filed as inconclusive are left out. A call without a number means that no potency is given here. Activity calls are given as the source filed them. Unless noted, calls come from the whole dose curve; as a rule, active = well fitted curve in the direction sought with a large enough effect; inconclusive = small, poorly fitted or top-dose-only effect, or another doubt; inactive = no such curve, though single readings can be large; an effect the other way counts as inactive or inconclusive.
# What was measured:
# [1] = molecular target: Cytochrome P450 1A2 (Homo sapiens) (UniProt P05177); test: p450-cyp1a2 (AID 410; calls by dose curve; note: potency is the fitted concentration of half-maximal effect)
# Method in brief: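 O-Demethylation of luciferin 6' methyl ether by human CYP1A2 is monitored as luciferase luminescence. Substrate sits at Km (100uM); enzyme is 20nM. Values are scaled to 57 uM furafylline as maximal inhibition.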
# [2] = molecular target: Glucocorticoid receptor (Homo sapiens) (UniProt P04150); test: GR-GFP Redistribution (AID 450;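 active = compounds whose dose series gives a full or clear partial fitted curve of increased nuclear translocation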; note: potency is the fitted concentration of half-maximal effect)
# [3] = molecular target: Mitogen-activated protein kinase 10 (Mus musculus) (UniProt Q61831); test: JNK3 AlphaScreen Assay (AID 530; active = well fitted curve in either direction with a large enough effect, not every such curve was filed as active;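 note: kinase came from lysate of stimulated human HepG2 cells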; note: potency is the fitted concentration of half-maximal effect)
# Method in brief: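 Activity was read by AlphaScreen after JNK3-containing HepG2 lysate (cytokine pre-activated) phosphorylated biotinylated GST-cJun with 10 uM ATP at room temperature. Phospho-Ser73 cJun antibody with Protein-A acceptor beads provided detection.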
# [4] = molecular target: 3',5'-cyclic-AMP phosphodiesterase 4B (Homo sapiens) (UniProt Q07343); test: qHTS Assay for Inhibitors of PDE-IV (AID 607; active = well fitted activation curve with a large enough effect in the main read-out, with a control signal flat, not every such curve was filed as active; note: potency is the fitted concentration of half-maximal effect)
# Method in brief: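 HEK293 ACTOne cells with CNG channel (1000/well), endogenous PDE4; membrane potential dye, compounds up to 22.9 uM final. Fluorescence Ex 535/Em 590; RO 20-1724 (100 uM final) as reference.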
# [5] = molecular target: Cytochrome P450 2D6 (Homo sapiens) (UniProt P10635); test: qHTS Assay for Inhibitors and Substrates of Cytochrome P450 2D6 (AID 891); note: nearly all actives have a fitted effect of over 60% in size; note: potency is the fitted concentration of half-maximal effect
# Method in brief: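 Luminescent read-out of luciferin formed by 5 nM human CYP2D6 demethylating 30 uM Luciferin-ME EGE (Km level) over 60 min at room temperature after NADPH regeneration addition. Data normalized to full inhibition by 1.43 uM quinidine.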
# [6] = molecular target: Glucocorticoid receptor (Homo sapiens) (UniProt P04150); test: GR-EFC Redistribution (AID 451; calls by dose curve; note: potency is the fitted concentration of half-maximal effect); conditions: CHO-K1 GR-EFC translocation, beta-gal luminescence, 2 h
# Method in brief: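 CHO-K1 cells expressing nuclear EA and GR-ED fragments of b-gal; compounds titrated up to 46 uM final, 2 h at 37 C. GR nuclear translocation read as complemented b-gal luminescence after 1 h RT detection.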
# [7] = molecular target: Cytochrome P450 2C9 (Homo sapiens) (UniProt P11712); test: qHTS Assay for Inhibitors and Substrates of Cytochrome P450 2C9 (AID 883); note: nearly all actives have a fitted effect of over 60% in size; note: potency is the fitted concentration of half-maximal effect
# Method in brief: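 Human CYP2C9 (10nM) with Luciferin-H at 100uM (its KM) in 25mM KPO4; compound preincubated 10 min at 37C, then NADPH regeneration for 60 min at 37C. Luciferin read by luminescence after detection reagent; normalized to 57uM sulphaphenazole as full inhibition.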
# [8] = molecular target: Cytochrome P450 2C19 (Homo sapiens) (UniProt P33261); test: qHTS Assay for Inhibitors and Substrates of Cytochrome P450 2C19 (AID 899); note: nearly all actives have a fitted effect of over 60% in size; note: potency is the fitted concentration of half-maximal effect
# Method in brief: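 5 nM human CYP2C19 with 10uM Luciferin-H EGE (at KM) in 50mM KPO4, compound preincubated 10 min at 37C, then NADPH regeneration for 60 min at 37C. Luciferin read by luminescence after detection reagent; normalized to 57uM ketoconazole as full inhibition.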
# [9] = molecular target: Cytochrome P450 3A4 (Homo sapiens) (UniProt P08684); test: qHTS Assay for Inhibitors and Substrates of Cytochrome P450 3A4 (AID 884); note: nearly all actives have a fitted effect of over 50% in size; note: potency is the fitted concentration of half-maximal effect
# Method in brief: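 Luminescent readout of luciferin produced by CYP3A4 (20 nM) dealkylation of Luciferin-PPXE, 25 uM (its KM). NADPH-driven reaction ran 60 min at RT after 10 min compound preincubation; data scaled to 57 uM ketoconazole as 100% inhibition.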
# [10] = molecular target: Cytochrome P450 3A4 (Homo sapiens) (UniProt P08684); test: qHTS Assay for Activators of Cytochrome P450 3A4 (AID 885); note: nearly all actives have a fitted effect of over 65% in size
# Method in brief: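 Human CYP3A4 dealkylates Luciferin-PPXE to luciferin, which luciferase detection converts to light. Substrate was at its KM (25uM), buffer 200mM KPO4, reaction 60 min at RT.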
# [11] = molecular target: DNA dC->dU-editing enzyme APOBEC-3G (Homo sapiens) (UniProt Q9HC16); test: qHTS for inhibitors of Vif-A3G interactions: Validation (AID 588379)
# Method in brief: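 Yellow fluorescence (Ex 488, Em 500-530) of Vif-coexpressing HeLa A3G-eYFP cells, scanned by Acumen cytometer, reports blocked A3G degradation. Cells plated at 700/well overnight at 37 deg C before compound addition, then a further overnight compound incubation at 37 deg C.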
# DNA dC->dU-editing enzyme APOBEC-3G (Homo sapiens), sequence (Q9HC16 whole entry, looked up): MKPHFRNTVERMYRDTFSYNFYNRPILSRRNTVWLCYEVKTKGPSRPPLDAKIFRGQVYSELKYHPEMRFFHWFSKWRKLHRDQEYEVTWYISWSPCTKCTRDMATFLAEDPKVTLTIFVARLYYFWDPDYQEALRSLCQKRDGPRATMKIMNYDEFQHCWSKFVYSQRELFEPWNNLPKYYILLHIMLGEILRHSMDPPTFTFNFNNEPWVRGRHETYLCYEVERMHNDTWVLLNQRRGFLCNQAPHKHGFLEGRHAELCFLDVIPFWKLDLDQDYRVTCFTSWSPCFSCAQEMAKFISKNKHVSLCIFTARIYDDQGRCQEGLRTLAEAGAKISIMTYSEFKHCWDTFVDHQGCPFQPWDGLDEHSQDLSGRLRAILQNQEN
# Cytochrome P450 1A2 (Homo sapiens), sequence (P05177 whole entry, looked up): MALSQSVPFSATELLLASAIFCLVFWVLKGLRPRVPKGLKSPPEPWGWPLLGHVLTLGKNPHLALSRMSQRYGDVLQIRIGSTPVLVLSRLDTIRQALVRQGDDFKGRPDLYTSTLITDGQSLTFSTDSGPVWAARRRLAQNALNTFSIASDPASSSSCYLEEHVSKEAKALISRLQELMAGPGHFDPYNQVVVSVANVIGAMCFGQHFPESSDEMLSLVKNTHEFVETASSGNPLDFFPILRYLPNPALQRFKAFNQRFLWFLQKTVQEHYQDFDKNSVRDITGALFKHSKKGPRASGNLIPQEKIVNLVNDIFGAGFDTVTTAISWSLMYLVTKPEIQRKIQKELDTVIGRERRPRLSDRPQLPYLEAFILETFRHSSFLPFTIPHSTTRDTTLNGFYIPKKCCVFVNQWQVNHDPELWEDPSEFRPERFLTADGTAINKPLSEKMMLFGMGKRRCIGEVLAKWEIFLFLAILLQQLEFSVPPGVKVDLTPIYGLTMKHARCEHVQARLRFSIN
# Cytochrome P450 2C19 (Homo sapiens), sequence (P33261 whole entry, looked up): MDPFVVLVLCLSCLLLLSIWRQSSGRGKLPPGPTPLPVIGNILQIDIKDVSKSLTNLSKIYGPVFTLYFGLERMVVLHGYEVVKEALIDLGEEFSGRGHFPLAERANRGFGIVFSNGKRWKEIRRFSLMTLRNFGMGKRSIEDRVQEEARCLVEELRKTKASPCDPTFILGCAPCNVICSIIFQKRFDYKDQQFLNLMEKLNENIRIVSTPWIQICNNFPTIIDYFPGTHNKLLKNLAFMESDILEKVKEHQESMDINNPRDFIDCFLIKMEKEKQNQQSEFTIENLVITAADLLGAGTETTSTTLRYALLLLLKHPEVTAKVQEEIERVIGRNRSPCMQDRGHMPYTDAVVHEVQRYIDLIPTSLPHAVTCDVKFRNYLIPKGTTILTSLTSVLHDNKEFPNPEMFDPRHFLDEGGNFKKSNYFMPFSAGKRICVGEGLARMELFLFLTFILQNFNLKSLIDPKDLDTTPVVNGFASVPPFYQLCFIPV
# 3',5'-cyclic-AMP phosphodiesterase 4B (Homo sapiens), sequence (Q07343 whole entry, looked up): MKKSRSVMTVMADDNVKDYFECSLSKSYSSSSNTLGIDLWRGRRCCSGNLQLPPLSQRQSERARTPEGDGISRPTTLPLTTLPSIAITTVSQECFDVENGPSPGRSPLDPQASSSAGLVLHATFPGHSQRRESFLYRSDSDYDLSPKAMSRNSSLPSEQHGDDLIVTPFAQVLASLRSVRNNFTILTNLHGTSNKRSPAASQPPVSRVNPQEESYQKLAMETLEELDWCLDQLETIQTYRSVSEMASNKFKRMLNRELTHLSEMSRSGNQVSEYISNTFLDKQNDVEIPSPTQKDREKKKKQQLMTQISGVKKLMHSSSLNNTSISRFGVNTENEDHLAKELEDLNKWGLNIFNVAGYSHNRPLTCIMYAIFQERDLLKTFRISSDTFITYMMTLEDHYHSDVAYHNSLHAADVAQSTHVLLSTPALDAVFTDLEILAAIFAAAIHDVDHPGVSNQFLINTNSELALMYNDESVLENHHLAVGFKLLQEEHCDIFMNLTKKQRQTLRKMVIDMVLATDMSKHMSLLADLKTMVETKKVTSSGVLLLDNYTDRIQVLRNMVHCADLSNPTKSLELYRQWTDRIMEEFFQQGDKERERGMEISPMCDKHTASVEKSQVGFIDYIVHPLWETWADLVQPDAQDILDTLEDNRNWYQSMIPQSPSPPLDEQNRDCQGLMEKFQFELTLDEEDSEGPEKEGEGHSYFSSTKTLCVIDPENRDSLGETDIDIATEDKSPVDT
# Cytochrome P450 2C9 (Homo sapiens), sequence (P11712 whole entry, looked up): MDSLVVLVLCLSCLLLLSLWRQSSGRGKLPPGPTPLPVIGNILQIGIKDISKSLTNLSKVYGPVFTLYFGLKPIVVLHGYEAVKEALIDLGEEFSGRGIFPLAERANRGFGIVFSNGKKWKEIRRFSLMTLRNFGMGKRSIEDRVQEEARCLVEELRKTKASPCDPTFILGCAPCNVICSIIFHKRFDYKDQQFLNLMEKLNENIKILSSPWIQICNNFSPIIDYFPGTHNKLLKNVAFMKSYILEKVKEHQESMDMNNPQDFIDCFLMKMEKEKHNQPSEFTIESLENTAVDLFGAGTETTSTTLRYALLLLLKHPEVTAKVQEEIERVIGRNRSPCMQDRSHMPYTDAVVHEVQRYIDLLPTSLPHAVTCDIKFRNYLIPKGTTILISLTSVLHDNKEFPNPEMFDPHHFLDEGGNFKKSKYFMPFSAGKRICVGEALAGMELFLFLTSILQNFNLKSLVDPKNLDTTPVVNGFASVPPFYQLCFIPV
# Glucocorticoid receptor (Homo sapiens), sequence (P04150 whole entry, looked up, the tested form may be a part): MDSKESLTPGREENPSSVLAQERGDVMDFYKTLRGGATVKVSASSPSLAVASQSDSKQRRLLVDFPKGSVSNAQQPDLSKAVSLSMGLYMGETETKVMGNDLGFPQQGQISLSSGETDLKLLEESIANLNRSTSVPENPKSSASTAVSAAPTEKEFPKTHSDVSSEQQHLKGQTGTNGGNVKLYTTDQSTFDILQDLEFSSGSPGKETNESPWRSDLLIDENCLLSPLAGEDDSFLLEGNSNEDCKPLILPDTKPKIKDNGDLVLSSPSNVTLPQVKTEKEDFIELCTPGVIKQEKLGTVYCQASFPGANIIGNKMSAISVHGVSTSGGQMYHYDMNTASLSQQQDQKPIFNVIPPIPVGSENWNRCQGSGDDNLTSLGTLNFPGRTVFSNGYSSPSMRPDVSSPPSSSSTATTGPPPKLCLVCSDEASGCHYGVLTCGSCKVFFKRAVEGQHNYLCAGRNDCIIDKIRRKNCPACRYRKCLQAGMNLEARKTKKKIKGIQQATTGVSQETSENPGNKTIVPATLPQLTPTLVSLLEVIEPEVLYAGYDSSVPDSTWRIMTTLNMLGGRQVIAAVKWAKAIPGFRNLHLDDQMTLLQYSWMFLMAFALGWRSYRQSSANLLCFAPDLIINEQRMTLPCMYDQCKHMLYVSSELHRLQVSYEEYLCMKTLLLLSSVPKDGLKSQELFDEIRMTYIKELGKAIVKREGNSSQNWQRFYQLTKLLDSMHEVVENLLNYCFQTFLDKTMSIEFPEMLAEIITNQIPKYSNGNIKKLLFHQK
# Cytochrome P450 3A4 (Homo sapiens), sequence (P08684 whole entry, looked up): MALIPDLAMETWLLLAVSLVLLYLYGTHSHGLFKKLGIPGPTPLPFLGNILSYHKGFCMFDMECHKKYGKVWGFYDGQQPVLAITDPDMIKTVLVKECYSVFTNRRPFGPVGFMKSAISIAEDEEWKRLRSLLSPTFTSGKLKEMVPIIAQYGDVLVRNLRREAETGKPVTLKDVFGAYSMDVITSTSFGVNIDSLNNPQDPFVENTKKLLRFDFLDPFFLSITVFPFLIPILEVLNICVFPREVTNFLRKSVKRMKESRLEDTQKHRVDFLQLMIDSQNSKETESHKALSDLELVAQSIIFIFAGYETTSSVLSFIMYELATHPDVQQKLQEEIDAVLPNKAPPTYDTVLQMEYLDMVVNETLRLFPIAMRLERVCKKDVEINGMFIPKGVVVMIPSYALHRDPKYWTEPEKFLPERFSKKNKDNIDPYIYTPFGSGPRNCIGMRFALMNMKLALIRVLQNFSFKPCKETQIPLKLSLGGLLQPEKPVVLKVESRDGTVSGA
# Cytochrome P450 2D6 (Homo sapiens), sequence (P10635 whole entry, looked up): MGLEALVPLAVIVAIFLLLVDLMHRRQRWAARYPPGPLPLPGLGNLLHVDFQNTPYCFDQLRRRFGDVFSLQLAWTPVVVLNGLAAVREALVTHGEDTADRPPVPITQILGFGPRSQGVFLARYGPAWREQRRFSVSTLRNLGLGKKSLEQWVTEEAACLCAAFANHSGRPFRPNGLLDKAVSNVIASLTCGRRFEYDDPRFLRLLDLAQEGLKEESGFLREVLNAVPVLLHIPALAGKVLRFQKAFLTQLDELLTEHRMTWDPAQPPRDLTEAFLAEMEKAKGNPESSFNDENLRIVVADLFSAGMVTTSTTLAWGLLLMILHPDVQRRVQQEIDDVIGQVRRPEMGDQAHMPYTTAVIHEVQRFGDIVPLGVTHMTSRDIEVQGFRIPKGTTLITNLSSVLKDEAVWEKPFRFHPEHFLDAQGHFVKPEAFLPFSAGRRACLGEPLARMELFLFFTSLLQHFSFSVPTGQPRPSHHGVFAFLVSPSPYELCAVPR
SMILES,Potency [1],Potency [2] [µM],Potency [3],Potency [4],Potency [5],Potency [6] [µM],Potency [7],Potency [8],Potency [9],Potency [10],outcome [11]
CC(=O)[C@H]1[C@H]2[C@H](C(=O)[C@@H]3OC[C@H]2O3)[C@@H]2c3ccccc3C=CN12,31.6 µM (active),> 46,inactive,inactive,inactive,,,,,,
C=C1CC[C@@H]2O[C@]2(C)CC[C@@H]2[C@H]1CC2(C)C,15.8 µM (active),> 46,inactive,,inactive,> 46,25.1 µM (active),,,,
O=C(/C=C\c1ccc(O)c(O)c1)O[C@H]1C[C@@](O)(C(=O)O)C[C@H](O)[C@@H]1O,inactive,> 46,inactive,,inactive,> 46,inactive,inactive,,,
CC(C)C[C@@H](CC(=O)N[C@H](CC(=O)N[C@@H]1CCNC[C@H]1C(=O)N[C@H](CC(=O)N[C@@H](CCC(=O)O)CC(=O)O)CC(C)C)C(C)C)NC(=O)[C@@H]1CCCC[C@H]1N,inactive,,inactive,inactive,,> 46,,,,,
CC1(C)CC[C@]2(C(=O)O)CC[C@]3(C)C(=CC[C@@H]4[C@@]5(C)CC[C@H](O)C(C)(C)[C@@H]5CC[C@@]43C)[C@@H]2C1,inactive,> 46,inactive,,inactive,> 46,inactive,inactive,,,
COc1ccc([C@@H]2OC[C@]3(COC(C)=O)[C@H](C)C=C(C)[C@@H]2[C@H]3C)cc1,15.8 µM (active),> 46,,,inactive,> 46,,6.31 µM (active),,,
C=C1CC[C@@H](O)C/C1=C/C=C1\CCC[C@]2(C)[C@@H]1CC[C@H]2[C@@H](C)/C=C\[C@@H](C)C(C)C,inactive,> 46,inactive,,inactive,> 46,,20 µM (active),,,
C=C1C(=O)O[C@H]2C[C@@]3(C)CCCC(=C)[C@@H]3C[C@H]12,20 µM (active),> 46,inactive,7.55 µM (active),,> 46,,2.51 µM (active),,,
O=C1C=CC2=C3c4cc(O)c(O)cc4C[C@@]3(O)COC2=C1O,39.8 µM (active),> 46,0.501 µM (active),,25.1 µM (active),> 46,,6.31 µM (active),,,
COc1ccc2oc(-c3ccc(O)cc3)cc(=O)c2c1,0.316 µM (active),> 46,,inactive,25.1 µM (active),> 46,2.51 µM (active),,3.98 µM (active),inactive,inactive
CC(C)[C@@H](CC(=O)N[C@@H]1CCNC[C@H]1C(=O)N[C@H](CC(=O)N[C@@H](CCC(=O)O)CC(=O)O)Cc1ccccc1)NC(=O)C[C@H](CO)NC(=O)[C@@H]1CCCC[C@H]1N,inactive,,inactive,inactive,inactive,> 46,inactive,inactive,,,
COc1cc2oc(-c3ccccc3)cc(=O)c2cc1OC,0.2 µM (active),> 46,,inactive,inactive,> 46,inactive,,,,inactive
C[C@H](O)[C@H](O)[C@@H](O)c1cnc2nc(N)[nH]c(=O)c2n1,inactive,> 46,inactive,,inactive,> 46,inactive,inactive,,,
O=c1ccn([C@H]2O[C@H](CO)[C@@H](O)[C@@H]2O)c(=O)[nH]1,inactive,> 46,inactive,inactive,inactive,,inactive,inactive,,,
O=c1cc(-c2ccccc2O)oc2ccc3ccccc3c12,1 µM (active),> 46,,,20 µM (active),> 46,,,,inactive,inactive
O=c1c(O)c(-c2ccc(O)cc2)oc2cc(O)ccc12,0.1 µM (active),> 46,inactive,inactive,,,10 µM (active),15.8 µM (active),,inactive,inactive
O=c1c(O)c(-c2ccc(O)cc2)oc2ccc(O)cc12,0.2 µM (active),> 46,inactive,inactive,inactive,,,inactive,,,inactive
Cc1ccc2oc(-c3ccccc3)c(O)c(=O)c2c1,0.398 µM (active),> 46,,inactive,inactive,> 46,inactive,inactive,inactive,,inactive
NCCC[C@@H](CC(=O)N[C@@H]1CCCC[C@H]1C(=O)N[C@H](CC(=O)N[C@@H](CCC(=O)O)CC(=O)O)Cc1c[nH]c2ccccc12)NC(=O)C[C@H](Cc1c[nH]c2ccccc12)NC(=O)[C@@H]1CNCC[C@H]1N,inactive,,inactive,inactive,inactive,> 46,inactive,inactive,,,
